One assay addresses AR (gene 367) (UniProt P10275). The assay can be described thus: ACEA_AR_antagonist_80hr: ACEA Biosciences xCELLigence Real-Time Cell Analysis on Androgen Receptor Antagonism for Proliferation (AID 2283787).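 Also: 22Rv1 human prostate cancer cells with growth followed by electrical impedance; hits lower the impedance growth signal relative to DMSO.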 Summed up: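 Measures real-time proliferation of 22Rv1 prostate cancer cells by electrode impedance at 80 hours after dosing. Test articles ran at eight concentrations (1:4 steps, top 100 uM final) in biological duplicate.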

Assay [1] deals with turtle Estrogen Receptor (ERa), gene 101933533. The assay can be described thus: ATG_trERa_XSP2: Attagene TRANS-FACTORIAL Multi-Species (XSP2) HepG2 Assay for turtle Estrogen Receptor (ERa) (AID 2283812).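 Also: actives raise reporter signal above DMSO so AC50 reflects agonist activity.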 Summed up:
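Readout is reporter mRNA quantified by RT-PCR with capillary electrophoresis after 24 h compound exposure, increase relative to DMSO. Uses transiently transfected human HepG2 liver cells carrying a chimeric turtle ERa-Gal4 receptor driving GAL4-UAS reporters.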

Assay [2] concerns the target Estrogen receptor beta (Homo sapiens) (UniProt Q92731). The assay can be described thus: ATG_hERb_XSP2: Attagene TRANS-FACTORIAL Multi-Species (XSP2) HepG2 Assay for human Estrogen Receptor (ERb) (AID 2283813).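 Also: actives raise reporter mRNA above DMSO so AC50 reflects agonist induction.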 An outline of the steps: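 Transient TRANS reporter system in HepG2: after 24 h of chemical, RNA is reverse-transcribed, reporter cDNA amplified, FAM-labelled and sized by capillary electrophoresis. Induction of the human ERb-Gal4 reporter is measured relative to DMSO.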

Assay [3] concerns the target GAL4 Transcription Factor (Internal Marker), GAL4 (gene 855828) (UniProt P04386). The assay can be described thus: ATG_GAL4_XSP2: Attagene TRANS-FACTORIAL Multi-Species (XSP2) HepG2 Assay for GAL4 Transcription Factor (Internal Marker) (AID 2283814).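 Also: GAL4 reporter mRNA background control in MRTU transfected cells not a receptor target.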 Summed up: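 Background-control readout: gain-of-signal fitted against DMSO. After 24 h exposure of transfected HepG2 (MRTU, GAL4-UAS reporters; 3 nM 6-alpha-fluorotestosterone, 1.5 nM norgestrel present), transcripts quantified by RT-PCR and capillary electrophoresis fluorescence.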

Assay [4] has as its system turtle Androgen Receptor (AR), gene 101947425. The assay can be described thus: ATG_trAR_XSP2: Attagene TRANS-FACTORIAL Multi-Species (XSP2) HepG2 Assay for turtle Androgen Receptor (AR) (AID 2283815).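 As to AC50: potency for gain of reporter signal meaning activation above DMSO baseline.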 An outline of the steps: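 Reporter transcripts were quantified via RT-PCR and capillary electrophoresis and fitted upward against DMSO. Transiently transfected human HepG2 cells carrying NR-Gal4 chimeras were exposed 24 h, with 3 nM 6-alpha-fluorotestosterone plus 1.5 nM norgestrel added.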

The target in assay [5] is zebrafish Estrogen Receptor (ER1), esr1 (gene 259252) (UniProt P57717). The assay can be described thus: ATG_zfER1_XSP2: Attagene TRANS-FACTORIAL Multi-Species (XSP2) HepG2 Assay for zebrafish Estrogen Receptor (ER1) (AID 2283816). An outline of the steps:
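After 24 h compound exposure, RNA from transfected HepG2 cells was reverse-transcribed and reporter transcripts resolved by capillary electrophoresis. The TRANS format reads exogenous zebrafish ER1-Gal4 chimera activity on GAL4-UAS elements; gain of signal against DMSO.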

For assay [6], the target named is chicken Estrogen Receptor (ERa), ESR1 (gene 396099) (UniProt P06212). The assay can be described thus: ATG_chERa_XSP2: Attagene TRANS-FACTORIAL Multi-Species (XSP2) HepG2 Assay for chicken Estrogen Receptor (ERa) (AID 2283817).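 Also: actives raise reporter signal above DMSO so AC50 reflects ER activation.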 Summed up: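 Readout: fluorescent reporter-transcript fragments resolved by capillary electrophoresis after RT-PCR and HpaI cut. Chicken ERa-Gal4 fusion in transiently transfected HepG2, dosed for 24 h; activity taken as increase over DMSO baseline.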

The test system of assay [7] is zebrafish Estrogen Receptor (ER2a), gene 317734. The assay can be described thus: ATG_zfER2a_XSP2: Attagene TRANS-FACTORIAL Multi-Species (XSP2) HepG2 Assay for zebrafish Estrogen Receptor (ER2a) (AID 2283818).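 Also: hits raise reporter mRNA so AC50 reflects activation of zebrafish ER2a.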 An outline of the steps: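 Multiplexed trans-reporter readout: RT-PCR then capillary electrophoresis of reporter transcripts after 24 h compound treatment. Human HepG2 carries transfected zebrafish ER2a-Gal4 chimera; 3 nM 6-alpha-fluorotestosterone plus 1.5 nM norgestrel present. Induction scored against DMSO.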

In assay [8] the test system is chicken Androgen Receptor (AR), gene 422165. The assay can be described thus: ATG_chAR_XSP2: Attagene TRANS-FACTORIAL Multi-Species (XSP2) HepG2 Assay for chicken Androgen Receptor (AR) (AID 2283819).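 Also: hits raise reporter mRNA above DMSO so potency is for activation.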 An outline of the steps:
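Readout is reporter mRNA induction via RT-PCR/capillary electrophoresis after 24 h chemical exposure, positive direction relative to DMSO. Transiently transfected HepG2 express chimeric chicken AR–GAL4; AR stimulated by 3 nM 6-alpha-fluorotestosterone and 1.5 nM norgestrel.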

The test system of assay [9] is frog Estrogen Receptor (ER), gene 398734. The assay can be described thus: ATG_frER1_XSP2: Attagene TRANS-FACTORIAL Multi-Species (XSP2) HepG2 Assay for frog Estrogen Receptor (ER) (AID 2283821).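 Also: hits raise reporter mRNA above DMSO baseline so potency means agonist or activator.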 Summed up:
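Reporter mRNA induction, detected as fluorescence after RT-PCR and capillary electrophoresis, is the endpoint; activity is fitted upward against DMSO. Cells are human liver HepG2 carrying transfected NR-Gal4 chimeras with GAL4-UAS-driven reporters, harvested 24 h post-dosing.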

Assay [10] can be described thus: ATG_M_19_XSP2: Attagene TRANS-FACTORIAL Multi-Species (XSP2) HepG2 Assay for M32 Transcription Factor (Internal Marker) (AID 2283822). An outline of the steps: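 Internal background marker in a multi-species nuclear receptor TRANS panel: transfected HepG2 cells exposed 24 h, with 3 nM 6-alpha-fluorotestosterone and 1.5 nM norgestrel present. Readout is RT-PCR of reporter transcripts resolved by capillary electrophoresis, gain-of-signal versus DMSO.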

For assay [11], the system named is zebrafish Estrogen Receptor (ER2b), gene 317733. The assay can be described thus: ATG_zfER2b_XSP2: Attagene TRANS-FACTORIAL Multi-Species (XSP2) HepG2 Assay for zebrafish Estrogen Receptor (ER2b) (AID 2283823).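 Also: fitted upward as reporter gain over DMSO so potency reflects activation.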 Summed up: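 HepG2 human liver cells transiently transfected with multiplexed GAL4-UAS reporter units expressing chimeric NR-Gal4 proteins; compounds dosed for 24 h. Reporter mRNA quantified by RT-PCR, 6-FAM labelling and capillary electrophoresis; gain-of-signal fitted against DMSO baseline.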

Assay [12] relates to frog Androgen Receptor (AR), gene 399456. The assay can be described thus: ATG_frAR_XSP2: Attagene TRANS-FACTORIAL Multi-Species (XSP2) HepG2 Assay for frog Androgen Receptor (AR) (AID 2283824).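 Also: reporter mRNA from GAL4-UAS units driven by Xenopus AR-Gal4 chimera; actives raise reporter signal above DMSO so AC50 reflects agonist-like induction.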 Summed up:
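Reporter transcript induction, read by RT-PCR with fluorescent capillary electrophoresis, in human liver HepG2 cells carrying an exogenous Xenopus AR-Gal4 fusion and GAL4-driven reporters; chemical exposure 24 hours, activity scored upward against DMSO controls.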

Assay [13] concerns frog Estrogen Receptor (ER2), gene 100174814. The assay can be described thus: ATG_frER2_XSP2: Attagene TRANS-FACTORIAL Multi-Species (XSP2) HepG2 Assay for frog Estrogen Receptor (ER2) (AID 2283828). Summed up: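 Cells were transfected with reporter constructs under GAL4-UAS control, dosed with chemicals for 24 h, then lysed for RNA; the frog ER2-driven reporter mRNA was quantified by capillary electrophoresis of labeled PCR fragments, with activity fitted upward from DMSO.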

For assay [14], the target named is Peroxisome proliferator-activated receptor gamma (Homo sapiens) (UniProt P37231). The assay can be described thus: ATG_hPPARg_XSP2: Attagene TRANS-FACTORIAL Multi-Species (XSP2) HepG2 Assay for human Peroxisome Proliferator-activated Receptor gamma (PPARg) (AID 2283829).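 Also: actives raise reporter mRNA above DMSO so AC50 reflects PPARg activation.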 Summed up: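 Reporter transcripts were measured by RT-PCR, fluorescent labeling, HpaI digestion and capillary electrophoresis, relative to DMSO, 24 h post-dosing. Transiently transfected HepG2 expressed NR-Gal4 chimeras regulating GAL4-UAS reporters; medium contained 3 nM 6-alpha-fluorotestosterone plus 1.5 nM norgestrel.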

Assay [15] addresses mouse Peroxisome Proliferator-activated Receptor gamma (PPARg), Pparg (gene 19016) (UniProt P37238). The assay can be described thus: ATG_mPPARg_XSP2: Attagene TRANS-FACTORIAL Multi-Species (XSP2) HepG2 Assay for mouse Peroxisome Proliferator-activated Receptor gamma (PPARg) (AID 2283830).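 Also: hits are gains in reporter mRNA above DMSO so AC50 marks activation.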 An outline of the steps: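 Multiplexed TRANS reporter readout: after 24 h chemical exposure of transfected HepG2 cells (with 3 nM 6-alpha-fluorotestosterone, 1.5 nM norgestrel present), RNA reverse-transcribed, amplified, 6-FAM-labelled and resolved by capillary electrophoresis; mouse PPARg-Gal4 induction scored against DMSO.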

Assay [16] deals with zebrafish Androgen Receptor (AR), gene 100005148. The assay can be described thus: ATG_zfAR_XSP2: Attagene TRANS-FACTORIAL Multi-Species (XSP2) HepG2 Assay for zebrafish Androgen Receptor (AR) (AID 2283825).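 Also: hits raise reporter mRNA above DMSO so AC50 reflects agonist-type gain.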 An outline of the steps: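 After 24 h compound exposure in medium with 3 nM 6-alpha-fluorotestosterone plus 1.5 nM norgestrel, HepG2 cells carrying zebrafish AR–GAL4 reporter constructs were assessed for reporter mRNA gain by RT-PCR and capillary electrophoresis.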

“And” between values parts separate entries of the source, which are not always exact repeats. Identical values can stand only once. Records with an inconclusive call do not appear. Some compounds were tested as several samples or in several runs, with calls that do not always agree. The source made the active and inactive calls. The calls were made as follows: active = hit-call score of the fitted dose curve at least 0.9, where 1 is the maximum; inconclusive = response in the unintended direction; inactive = score below 0.9.

Chain of AR (gene 367) (P10275 whole entry, looked up): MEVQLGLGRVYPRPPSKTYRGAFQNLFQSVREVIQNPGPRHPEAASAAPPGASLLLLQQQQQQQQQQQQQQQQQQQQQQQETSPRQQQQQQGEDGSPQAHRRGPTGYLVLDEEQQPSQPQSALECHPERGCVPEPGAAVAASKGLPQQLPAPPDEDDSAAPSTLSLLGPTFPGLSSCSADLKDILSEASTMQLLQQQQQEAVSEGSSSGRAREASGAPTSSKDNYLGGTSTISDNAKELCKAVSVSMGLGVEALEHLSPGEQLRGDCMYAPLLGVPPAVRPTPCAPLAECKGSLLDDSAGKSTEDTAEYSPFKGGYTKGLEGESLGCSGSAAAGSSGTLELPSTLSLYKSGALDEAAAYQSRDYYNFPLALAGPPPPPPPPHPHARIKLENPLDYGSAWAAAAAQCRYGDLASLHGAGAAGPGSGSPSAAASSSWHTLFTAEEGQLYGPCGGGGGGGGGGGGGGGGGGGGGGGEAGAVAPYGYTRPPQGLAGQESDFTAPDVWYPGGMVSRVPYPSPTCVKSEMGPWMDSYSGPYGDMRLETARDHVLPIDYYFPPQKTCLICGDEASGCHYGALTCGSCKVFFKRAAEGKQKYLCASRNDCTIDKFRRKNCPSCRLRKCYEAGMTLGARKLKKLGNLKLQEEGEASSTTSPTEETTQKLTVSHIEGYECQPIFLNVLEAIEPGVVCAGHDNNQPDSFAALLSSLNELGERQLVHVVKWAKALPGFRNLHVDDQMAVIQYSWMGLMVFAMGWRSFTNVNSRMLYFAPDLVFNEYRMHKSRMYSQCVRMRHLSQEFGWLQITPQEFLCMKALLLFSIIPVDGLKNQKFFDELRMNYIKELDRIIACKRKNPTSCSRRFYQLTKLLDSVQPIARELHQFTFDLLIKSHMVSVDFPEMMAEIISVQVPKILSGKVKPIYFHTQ
Chain of Peroxisome proliferator-activated receptor gamma (Homo sapiens) (P37231 whole entry, looked up, the tested form may be a part): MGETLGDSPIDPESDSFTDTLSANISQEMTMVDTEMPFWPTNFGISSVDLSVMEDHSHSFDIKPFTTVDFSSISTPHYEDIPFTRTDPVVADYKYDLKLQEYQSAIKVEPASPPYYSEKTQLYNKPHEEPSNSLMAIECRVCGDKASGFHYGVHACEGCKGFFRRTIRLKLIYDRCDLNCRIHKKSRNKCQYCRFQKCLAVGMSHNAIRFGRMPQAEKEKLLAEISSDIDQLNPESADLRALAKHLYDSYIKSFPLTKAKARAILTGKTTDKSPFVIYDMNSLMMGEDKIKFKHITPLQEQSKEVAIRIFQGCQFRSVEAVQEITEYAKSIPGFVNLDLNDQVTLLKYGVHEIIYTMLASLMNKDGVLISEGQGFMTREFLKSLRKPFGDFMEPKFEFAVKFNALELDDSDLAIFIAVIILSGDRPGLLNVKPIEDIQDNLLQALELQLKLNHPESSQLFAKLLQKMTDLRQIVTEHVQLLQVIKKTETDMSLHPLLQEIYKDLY
Chain of Estrogen receptor beta (Homo sapiens) (Q92731 whole entry, looked up, the tested form may be a part): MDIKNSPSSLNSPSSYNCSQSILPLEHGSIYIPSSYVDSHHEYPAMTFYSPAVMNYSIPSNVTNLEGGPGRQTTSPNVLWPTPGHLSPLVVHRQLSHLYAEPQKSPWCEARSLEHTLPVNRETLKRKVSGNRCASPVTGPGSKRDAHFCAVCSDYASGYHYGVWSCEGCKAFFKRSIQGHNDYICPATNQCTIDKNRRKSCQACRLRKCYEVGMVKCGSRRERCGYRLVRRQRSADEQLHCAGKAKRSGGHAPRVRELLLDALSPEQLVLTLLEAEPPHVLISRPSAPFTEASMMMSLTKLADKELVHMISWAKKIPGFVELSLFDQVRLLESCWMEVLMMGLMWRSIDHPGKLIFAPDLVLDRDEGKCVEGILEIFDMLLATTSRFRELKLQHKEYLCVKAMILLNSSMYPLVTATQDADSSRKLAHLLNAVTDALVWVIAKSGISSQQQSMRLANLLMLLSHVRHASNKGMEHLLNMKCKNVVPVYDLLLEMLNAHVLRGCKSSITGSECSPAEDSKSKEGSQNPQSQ
Chain of chicken Estrogen Receptor (ERa), ESR1 (gene 396099) (P06212 whole entry, looked up, the tested form may be a part): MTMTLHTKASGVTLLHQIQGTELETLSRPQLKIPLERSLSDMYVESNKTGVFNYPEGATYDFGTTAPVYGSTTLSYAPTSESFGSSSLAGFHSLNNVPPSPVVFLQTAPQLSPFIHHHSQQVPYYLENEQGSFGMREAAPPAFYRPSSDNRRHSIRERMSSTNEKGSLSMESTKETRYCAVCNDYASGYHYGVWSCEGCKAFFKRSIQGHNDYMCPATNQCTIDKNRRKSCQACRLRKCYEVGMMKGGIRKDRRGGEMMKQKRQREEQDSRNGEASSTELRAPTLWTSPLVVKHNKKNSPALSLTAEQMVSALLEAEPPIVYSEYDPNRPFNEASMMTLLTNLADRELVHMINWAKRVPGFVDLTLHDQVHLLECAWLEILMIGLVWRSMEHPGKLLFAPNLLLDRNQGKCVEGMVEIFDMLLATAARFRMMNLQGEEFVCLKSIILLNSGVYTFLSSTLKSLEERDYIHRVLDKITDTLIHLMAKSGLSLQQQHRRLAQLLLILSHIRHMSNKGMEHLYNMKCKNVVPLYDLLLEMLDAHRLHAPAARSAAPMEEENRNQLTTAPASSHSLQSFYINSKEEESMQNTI
Chain of mouse Peroxisome Proliferator-activated Receptor gamma (PPARg), Pparg (gene 19016) (P37238 whole entry, looked up, the tested form may be a part): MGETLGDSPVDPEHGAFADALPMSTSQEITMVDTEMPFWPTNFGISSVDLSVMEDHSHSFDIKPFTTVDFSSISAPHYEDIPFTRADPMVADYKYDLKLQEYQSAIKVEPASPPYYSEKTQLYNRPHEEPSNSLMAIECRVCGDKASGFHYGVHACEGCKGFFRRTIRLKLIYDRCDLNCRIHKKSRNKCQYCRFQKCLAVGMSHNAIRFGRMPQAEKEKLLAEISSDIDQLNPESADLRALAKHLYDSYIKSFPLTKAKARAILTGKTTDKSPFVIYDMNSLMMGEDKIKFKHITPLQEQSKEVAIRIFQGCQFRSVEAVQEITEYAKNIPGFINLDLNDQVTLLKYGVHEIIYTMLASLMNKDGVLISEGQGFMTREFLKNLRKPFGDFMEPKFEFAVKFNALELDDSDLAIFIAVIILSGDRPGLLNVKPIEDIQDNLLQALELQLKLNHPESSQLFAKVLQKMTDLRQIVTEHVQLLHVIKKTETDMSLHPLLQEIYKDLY
Chain of zebrafish Estrogen Receptor (ER1), esr1 (gene 259252) (P57717 whole entry, looked up, the tested form may be a part): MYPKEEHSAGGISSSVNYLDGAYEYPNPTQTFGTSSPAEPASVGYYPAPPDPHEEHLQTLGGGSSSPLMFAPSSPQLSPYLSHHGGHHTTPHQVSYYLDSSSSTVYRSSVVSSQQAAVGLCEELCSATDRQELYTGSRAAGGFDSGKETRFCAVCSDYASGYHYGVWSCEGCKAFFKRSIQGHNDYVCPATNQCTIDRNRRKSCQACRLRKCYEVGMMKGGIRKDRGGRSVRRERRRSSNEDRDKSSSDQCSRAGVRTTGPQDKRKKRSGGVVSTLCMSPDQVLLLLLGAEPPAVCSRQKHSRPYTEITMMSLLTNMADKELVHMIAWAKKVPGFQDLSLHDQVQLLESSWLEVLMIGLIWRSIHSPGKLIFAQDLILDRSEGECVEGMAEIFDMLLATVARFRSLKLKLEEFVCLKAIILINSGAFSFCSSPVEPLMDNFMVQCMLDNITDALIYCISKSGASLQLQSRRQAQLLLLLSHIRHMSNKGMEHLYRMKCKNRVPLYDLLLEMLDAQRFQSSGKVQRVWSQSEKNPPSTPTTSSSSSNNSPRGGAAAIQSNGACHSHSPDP
Chain of GAL4 Transcription Factor (Internal Marker), GAL4 (gene 855828) (P04386 whole entry, looked up, the tested form may be a part): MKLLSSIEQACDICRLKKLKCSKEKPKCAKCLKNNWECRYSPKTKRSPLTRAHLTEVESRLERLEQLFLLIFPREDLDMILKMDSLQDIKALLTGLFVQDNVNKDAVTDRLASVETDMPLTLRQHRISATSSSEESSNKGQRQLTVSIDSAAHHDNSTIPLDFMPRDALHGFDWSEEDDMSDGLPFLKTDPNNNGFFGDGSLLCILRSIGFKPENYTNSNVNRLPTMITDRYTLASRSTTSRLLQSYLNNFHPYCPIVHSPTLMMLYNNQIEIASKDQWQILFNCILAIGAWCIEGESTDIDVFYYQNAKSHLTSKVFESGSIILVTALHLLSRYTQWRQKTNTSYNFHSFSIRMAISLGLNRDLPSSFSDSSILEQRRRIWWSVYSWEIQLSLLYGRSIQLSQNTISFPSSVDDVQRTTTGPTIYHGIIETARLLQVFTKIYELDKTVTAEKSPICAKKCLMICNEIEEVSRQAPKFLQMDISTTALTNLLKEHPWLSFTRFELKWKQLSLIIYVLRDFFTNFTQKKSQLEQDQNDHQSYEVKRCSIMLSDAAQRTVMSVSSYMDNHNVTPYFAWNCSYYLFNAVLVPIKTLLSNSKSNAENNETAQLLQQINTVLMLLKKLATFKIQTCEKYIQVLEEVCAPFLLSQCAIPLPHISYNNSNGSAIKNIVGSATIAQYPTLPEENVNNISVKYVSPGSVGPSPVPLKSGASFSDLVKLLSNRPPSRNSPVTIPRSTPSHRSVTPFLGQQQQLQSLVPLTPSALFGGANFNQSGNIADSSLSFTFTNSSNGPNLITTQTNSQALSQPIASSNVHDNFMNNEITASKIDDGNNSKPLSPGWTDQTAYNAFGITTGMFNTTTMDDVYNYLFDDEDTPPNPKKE

Regarding `O=S1(=O)OC(c2cc(Br)c(O)c(Br)c2)(c2cc(Br)c(O)c(Br)c2)c2ccccc21`, the call in the assay with AR (gene 367) was inactive.
On to `CNC(=O)O/N=C/C(C)(C)S(C)(=O)=O`, for which, in the assay with AR (gene 367), the outcome was inactive.
One may read the AC50 as the midpoint of the concentration-response curve, whichever way the signal moves. For the compound `Oc1cc(Cl)c(Cl)cc1Cl`, the AC50 in assay [1] is 13 µM (active) and 6.06 µM (active); in assay [2], 20.3 µM (active); in assay [4], 7.74 µM (active) and 2.23 µM (active); in assay [6] it was 29.9 µM (active); in [7], 21.9 µM (active); in assay [8], 6.4 µM (active) and 3.09 µM (active). Also, the AC50 in assay [9] is 18.8 µM (active); in assay [11], 68.6 µM (active) and 22.9 µM (active); in [12], 5.4 µM (active) and 2.63 µM (active); in [13], 24.5 µM (active) and 19.2 µM (active); in [14], 60.1 µM (active) and 44.2 µM (active); in [15], 65 µM (active) and 35 µM (active). Moreover, the call in [2], in assay [3], in assay [5], in assay [6], in assay [7] and in [9] was inactive. The compound was classed as inactive in assay [10].
For the compound `O=C(CCl)Nc1ccccc1`, in the assay with AR (gene 367), the AC50 is 16.6 µM (active).
On to `O=S1OC[C@@H]2[C@H](CO1)[C@]1(Cl)C(Cl)=C(Cl)[C@@]2(Cl)C1(Cl)Cl` (stereo partly specified), for which the compound was called inactive with AR (gene 367).
Turning to `C=CC(Cl)CCl` (stereo unspecified), the compound was called inactive in the assay with AR (gene 367).
As for `COCCl`, the compound was classed as inactive (with AR (gene 367); in assay [1]; in assay [2]; in assay [4]; in [5]; in assay [6]). Besides, the compound was classed as inactive in [7], in assay [8], in assay [9], in assay [10], in assay [11] and in assay [16]. The compound was classed as inactive in assay [13], in assay [14] and in assay [15]. The AC50 in [7] was 34.8 µM (active); in assay [9], 19.8 µM (active); in [11], 65.6 µM (active); in assay [13] it was 61.9 µM (active).
`O=[N+]([O-])c1ccc(Cl)c([N+](=O)[O-])c1`: the AC50 with AR (gene 367) is 24.8 µM (active).
With `O=C1c2ccccc2C(=O)C1C(=O)C(c1ccccc1)c1ccc(Cl)cc1` (stereo unspecified), the AC50 with AR (gene 367) is 25 µM (active).
On to `CC(=Cc1ccccc1)[N+](=O)[O-]`, for which, in the assay with AR (gene 367), the AC50 is 6.33 µM (active).

The values above are taken from PubChem BioAssay (EPA / NIEHS).
